Rows were chosen to be rich in hits. Some 4.6% of all compounds tested hit in one or more screens of this group.
NALP3 yeast inh – NALP3 inhibition in yeast | Yeast reconstituted NLRP3/ASC/caspase-1, beta-gal luminescence, 24 h | inhibition, % at 10 µM | hit rate 0.39% among 330,000;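 active = inhibition of 50% or more; inactive = inhibition below 50%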;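 also: plate controls were induced DMSO wells for no effect and uninduced yeast grown without galactose for full effect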
tim23-1 inh – growth inhibitors of tim23-1 mutant yeast | S. cerevisiae tim23-1 growth, BacTiter-Glo luminescence, 24 h | hit rate 1.3% among 330,000 | inhibition, % at 20 µM;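 active = growth inhibition of the mutant yeast at or above 50%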;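 also: temperature-sensitive mutant grown at 25 °C; plate controls were DMSO-treated mutant yeast for no effect and medium wells lacking yeast for full effect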
TIM10 inh – inhibits growth of TIM10 yeast strain. S. cerevisiae TIM10 strain growth, BacTiter-Glo luminescence, 24 h. inhibition, % at 10 µM. hit rate 1.4% among 330,000. AID 463195;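 active = inhibition of 40% or more at the single tested concentration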;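 also: wild-type TIM10 isogenic control strain grown at permissive 25 °C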
tim10-1 inh – tim10-1 yeast growth inhibition | inhibition, % at 20 µM | hit rate 2.2% among 330,000 | S. cerevisiae tim10-1 ts strain growth, BacTiter-Glo, 24 h | AID 463190;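 active = inhibition of at least 40%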;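 also: mutant grown at 25 °C; 0% = DMSO wells with yeast and 100% = wells holding no yeast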
SKKanGAS inh – SKKanGAS growth inhibition; S. pyogenes SKKanGAS, kanamycin growth, BacTiter-Glo, 6 h; inhibition, % at 7.5 µM; hit rate 1.3% among 300,000; AID 1662;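 active = mean replicate score, as percent of positive control median, at least 50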;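 also: strain carries kanamycin resistance gene driven by streptokinase promoter and grows in 40 µg/ml kanamycin; loss of luminescence reflects streptokinase promoter inhibition or plain growth inhibition; 0% = median of DMSO wells and 100% = positive control at its reference dose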
* hit, by the source's call; x = no result given.

SMILES	NALP3 yeast inh	tim23-1 inh	TIM10 inh	tim10-1 inh	SKKanGAS inh
CCOC(=O)c1cc(-c2ccc3c(c2)OCCO3)nc2c1c(C)nn2CCC#N	4	31	18	22	81*
COc1cc(C(=O)NNC(=S)NC(=O)c2ccc(F)cc2)cc(OC)c1OC	6	1	29	14	83*
CCCOc1ccc(C2C(C(=O)c3cc4ccccc4o3)=C(O)C(=O)N2c2cc(C)on2)cc1 (configuration not stated)	14	11	8	30	-8
CCCC(C)NC(=O)Cc1ccc(S(=O)(=O)N2CCOCC2)s1 (configuration not stated)	5	13	3	13	x
Clc1ccc(-c2ccc(/C=N/Nc3cc(N4CCOCC4)nc(N4CCOCC4)n3)o2)cc1	8	36	2	28	76*
COc1cccc(-n2c(C)cc(/C=C3/C(=N)N4C(=NC3=O)SN=C4S(C)(=O)=O)c2C)c1	-3	22	31	14	69*
COc1ccccc1CN1CN(S(=O)(=O)c2ccccc2)c2nc3ccccc3nc21	8	33	1	6	50*
COC(=O)c1cc(NC(=O)c2cc(-c3ccc(Cl)cc3)oc2C(F)(F)F)ccc1N1CCOCC1	16	25	14	18	59*
CC(=O)NS(=O)(=O)c1ccc(N=c2ssc3c2-c2ccc(C)cc2NC3(C)C)cc1	-12	-1	-2	22	82*
Cc1ccc(N=C(NO)c2nonc2N)c(C)c1	-7	9	4	25	-1
Cc1cc(N2C(=O)C(O)=C(C(=O)c3cc4ccccc4o3)C2c2ccc(Br)cc2)no1 (configuration not stated)	7	13	-2	15	87*
Cc1ccc(-n2nc(C)c(NS(=O)(=O)c3ccccc3)c2C)cc1C	7	28	27	39	6
Cc1cccc(C(=O)N/C(=C\c2ccco2)C(=O)N2CCCC2)c1	20	0	-2	2	4
C/C(=N\Nc1ccc(C(=O)O)cc1)c1ccc2c(c1)Nc1ccccc1S2	28	28	8	-5	81*
Cc1ccccc1N/C(=N/S(=O)(=O)c1cc(F)ccc1F)c1ccccc1	7	19	11	27	-8
COC(=O)c1ccc(N2CCC(c3cc(-c4ccc(OC)cc4)n[nH]3)CC2)c([N+](=O)[O-])c1	20	7	24	34	90*
Cn1c(CS/C(N)=N/N=C/c2ccccc2)c(Br)c(=O)n1-c1ccccc1	4	14	24	23	-5
O=[N+]([O-])c1cc(Br)c(OCc2nnc(-c3ccccc3)o2)c(Br)c1	20	6	14	7	2
N#Cc1nc(Cc2ccccc2)oc1NCc1cccnc1	1	-4	-9	-1	-4
O=C(N/N=C/c1cccc(O)c1)c1ccc(COc2ccccc2Br)cc1	11	2	8	-13	63*
N=C1C(c2nc3ccccc3c(=O)[nH]2)=C(O)CN1CCO	10	42	1	22	1
Cc1ccc(C(=O)NC(=S)N(C)C2CCCCC2)cc1Br	38	8	19	25	85*
Cc1cc(N/N=C/c2ccc(O)c(C)c2O)nc(-c2ccccc2O)n1	x	x	x	x	58*
CS(=O)(=O)c1ccc([C@@H](O)[C@@H](CO)NC(=O)C(Cl)Cl)cc1	-1	0	0	-1	108*
CCC(=O)NC(c1ccco1)c1cc(Cl)c2cccnc2c1OC (configuration not stated)	-1	0	-4	4	x
SMILES	NALP3 yeast inh	tim23-1 inh	TIM10 inh	tim10-1 inh	SKKanGAS inh
COc1ccc(-c2cc(C(F)(F)F)c3c(n2)sc2c(O)cc(=O)[nH]c23)c(OC)c1	16	2	11	14	55*
Cc1cc(=O)[nH]c(SCC(=O)Nc2ccc(Br)cc2)c1C#N	6	24	-2	7	55*
O=C(O)c1ccc(N/N=C/c2ccc(-c3cc(Cl)ccc3Cl)o2)cc1	-6	23	-10	-3	76*
COc1ccccc1NC(=O)N1CCC(c2nc3ccccc3o2)CC1	7	2	-3	0	5
Cc1ccc(N2CC(C(=O)Nc3ccc(S(=O)(=O)Nc4ncccn4)cc3)CC2=O)cc1C (configuration not stated)	7	-5	-5	-9	7
O=[N+]([O-])c1ccc2c(c1Nc1ccccc1Cl)=NC1(CCCCC1)N=2	26	25	12	15	5
O=C(CN1CCN(S(=O)(=O)c2ccc3ccccc3c2)CC1)Nc1ccc(N2CCOCC2)cc1	9	18	13	33	8
COc1ccc(CC(=O)OCC(=O)Nc2cccc(Cl)c2)cc1	11	24	6	16	12
COc1ccc(CN2CCc3ccc(NC(=O)c4ccncc4)cc3C2)c(F)c1	18	22	5	14	50*
COc1ccccc1NC(=O)C(=O)NNC(=O)COc1ccc2ccccc2c1	-3	5	2	-13	67*
O=C(CSc1nc(C(F)(F)F)cc(=O)[nH]1)Nc1nccs1	12	-7	3	-11	8
O=C(NC(=S)N1CCN(c2ccc(F)cc2)CC1)C12CC3CC(CC(C3)C1)C2	20	-5	-8	13	51*
CCC(=O)Nc1ccc(C(=O)OCc2ccc(Cl)c(Cl)c2)cc1	16	3	4	10	-4
NC(=S)N/N=C\c1c(OCc2ccccc2Cl)ccc2ccccc12	19	-3	14	-8	50*
O=C1OC(CC(=O)N(Cc2nnc(-c3ccc(Cl)cc3)o2)C2CC2)c2ccccc21 (configuration not stated)	9	-1	-14	-9	x
COc1ccccc1N1CCN(Cc2nc(N)nc(Nc3ccc(C)c(Cl)c3)n2)CC1	9	17	5	38	76*
Cc1ccc(C2(C)NC(=O)N(CC(=O)NCc3ccccc3Cl)C2=O)cc1 (configuration not stated)	18	0	0	1	3
CCn1c(N2CCN(S(=O)(=O)c3ccccc3C(F)(F)F)CC2)nc2ccccc21	2	35	23	36	6
N/C(=N\OC(=O)c1ccc(=O)n(Cc2ccccc2)c1)c1ccccn1	12	24	15	28	-25
COc1cc(-c2cc(-c3nnco3)c3ccccc3n2)cc(OC)c1OC	6	27	6	14	4
C#Cc1ccc(CN2CCC(Oc3ccc(C(=O)NCc4ccccn4)cc3)CC2)cc1	29	-29	-21	-10	14
O=C(Cc1nnc(NC(=O)c2cccc([N+](=O)[O-])c2)s1)NCc1ccccc1	8	3	-13	-10	3
O=C1c2[nH]nc(-c3ccccc3O)c2C(c2ccc(F)cc2)N1Cc1ccco1 (configuration not stated)	8	32	-3	36	18
CC(C)Nc1nc(Oc2ccc(Cl)cc2Cl)cc(C(F)(F)F)n1	9	5	11	-21	79*
COc1cccc(-c2nnc(NC(=O)c3cccc(F)c3)o2)c1	14	18	12	16	87*
Cc1nc2c(-c3ccccc3)c[nH]n2c(=O)c1Cc1ccccc1	4	8	-13	-8	71*
COc1ccc(C(=O)CC(=O)C(=O)Nc2ccccc2Cl)cc1	x	x	x	x	56*
Cc1sc2ncnc(SCC(=O)N3CCCC(C(F)(F)F)C3)c2c1C (configuration not stated)	21	19	10	5	55*

Compound activity from PubChem.
